mHTT-CaM PPI inh – inhibitors of human mutant huntingtin-calmodulin interaction. P42858. AlphaScreen His-mHTT/GST-CaM binding, luminescence. inhibition, % at 15 µM. 190,000 compounds, 3.6% hits;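 note: 0% = both proteins with DMSO and 100% = one protein alone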
Pf apPOL inh – Pf-apPOL DNA polymerase inhibition; AID 1794808; inhibition, % at 10 µM; 210,000 compounds, 0.25% hits; Recombinant Pf-apPOL, molecular beacon fluorescence, 1.5 h
* marks the source's active call; other numbers are inactive results. The sample as a whole holds a higher share of hits than the screen did. Cut-off read from the data, not from the text of the source: active = inhibition above about 50%; inactive = the rest.

How did Cc1ccc(-c2ccc(C)c(Cl)c2)cc1Cl do in these assays?
Pf apPOL inh: 1.3

Results for CC(C)C1CNC(=O)C1C(=O)O (stereo not given) ?
mHTT-CaM PPI inh: -2.3; Pf apPOL inh: -7.5

Results for CN1CCN(Cc2ccco2)CC1 ?
mHTT-CaM PPI inh: 0.1; Pf apPOL inh: 78.3*

Results for O=C(NCc1ccccc1Cl)C(Cl)(Cl)Cl ?
mHTT-CaM PPI inh: -9.0; Pf apPOL inh: 0.7

Results for COc1ccc(OC)c(-n2c(O)c(C=C3C=Nc4ccccc43)c(=O)[nH]c2=O)c1 ?
mHTT-CaM PPI inh: 34.0; Pf apPOL inh: -2.5

What do the screens show for `O=C(CN1CCOCC1)Nc1ccc(Cl)cc1C(=O)c1ccccc1`?
mHTT-CaM PPI inh: -3.0; Pf apPOL inh: 74.5*

What do the screens show for `COc1ccc(NC(=O)CN2C(=O)CN=C(c3ccccc3)c3cc(Cl)ccc32)cc1OC`?
mHTT-CaM PPI inh: 76.0*; Pf apPOL inh: -18.5

How did COc1ccc(C2(CN)CCOCC2)cc1OC do in these assays?
mHTT-CaM PPI inh: -1.8; Pf apPOL inh: -6.6

How did Cc1cc(C)n(-c2cc(N3CCNCC3)ccc2[N+](=O)[O-])n1 do in these assays?
mHTT-CaM PPI inh: 3.6; Pf apPOL inh: 3.5

How did Cc1cccc(NC(c2ccc(N(C)C)cc2)c2ccc3ccc(C)nc3c2O)n1 (stereo not given) do in these assays?
mHTT-CaM PPI inh: 100.0*; Pf apPOL inh: -3.6

Results for CN1CCN(Cc2ccc[nH]2)CC1 ?
mHTT-CaM PPI inh: 29.6; Pf apPOL inh: -6.1

Results for COc1ccc(Oc2coc3cc(OC(=O)N(C)C)ccc3c2=O)cc1 ?
mHTT-CaM PPI inh: -5.8; Pf apPOL inh: -1.9

How did Cc1cc(N2CCN(C)CC2)c2[nH]c3ccccc3c2c1 do in these assays?
mHTT-CaM PPI inh: 79.1*; Pf apPOL inh: 11.8

How did CCN(CC)C(=O)c1ccc2c(c1)C1C=CCC1C(c1ccc([N+](=O)[O-])cc1)N2 (stereo not given) do in these assays?
mHTT-CaM PPI inh: 70.3*; Pf apPOL inh: -1.8

Results for CN(C)c1ccc([N+](=O)[O-])c2cccnc12 ?
mHTT-CaM PPI inh: 13.7

How did CCSc1nc2ccccc2c(=O)n1-c1cc(Cl)ccc1C do in these assays?
mHTT-CaM PPI inh: -23.6; Pf apPOL inh: -1.6

How did Cc1nc2c(c(-n3nc(N)c(C#N)n3)nn2C)c(C)c1Cl do in these assays?
mHTT-CaM PPI inh: -0.4

Results for COc1ccc(/C=C/C(=O)ON=C2CC3CCC(C2)N3C)cc1OC ?
mHTT-CaM PPI inh: -1.0; Pf apPOL inh: -7.7

What do the screens show for `COc1ccccc1CCNCc1cc(OC)c2c(c1)OCO2`?
mHTT-CaM PPI inh: 89.3*; Pf apPOL inh: -6.9

What do the screens show for `COc1cc(CNCCc2cccc(Cl)c2)c([N+](=O)[O-])cc1OC`?
mHTT-CaM PPI inh: 57.3*; Pf apPOL inh: -0.6

What do the screens show for `O=C(CN1C(=O)CN=C(c2ccccc2)c2cc(Cl)ccc21)Nc1ccccc1C(F)(F)F`?
mHTT-CaM PPI inh: 26.0; Pf apPOL inh: -5.5

How did Cc1ccc(C2c3c(c4ccccc4oc3=O)Oc3c2c(=O)oc2ccccc32)o1 do in these assays?
mHTT-CaM PPI inh: 47.1; Pf apPOL inh: 36.5

What do the screens show for `CC(C)C1(O)c2ccccc2-c2ncccc21` (stereo not given)?
mHTT-CaM PPI inh: -2.6; Pf apPOL inh: 0.4

How did CC(C)C(=O)NC(Oc1ccccc1)C(Cl)(Cl)Cl (stereo not given) do in these assays?
mHTT-CaM PPI inh: -16.0; Pf apPOL inh: -4.5

What do the screens show for `CCn1ncc(C=C2CC3C4CC=C5CC(O)CCC5(C)C4CCC3(C)C2=O)c1C` (stereo not given)?
mHTT-CaM PPI inh: -2.4; Pf apPOL inh: 1.9

Results for COc1ccc(OC(=O)N(C)c2ccc(C)cc2)cc1 ?
mHTT-CaM PPI inh: -18.7; Pf apPOL inh: -9.2

How did CC(=O)N1CC(=O)Nc2ccc(Br)cc2C1c1ccccc1Cl (stereo not given) do in these assays?
mHTT-CaM PPI inh: 16.0; Pf apPOL inh: -2.6

How did COc1ccc(/C=C/[N+](=O)[O-])cc1I do in these assays?
mHTT-CaM PPI inh: 71.9*; Pf apPOL inh: 1.4

Results for CCN1CCN(c2cc(C)nc(C)n2)CC1 ?
mHTT-CaM PPI inh: -2.3; Pf apPOL inh: -1.5

Results for CCn1cc(C(=O)NCc2ccc3c(c2)OCO3)c2cccnc21 ?
mHTT-CaM PPI inh: 11.7; Pf apPOL inh: -11.0

How did COc1ccccc1N1CCN(Cc2ccc(O)cc2)CC1 do in these assays?
mHTT-CaM PPI inh: -3.4; Pf apPOL inh: -2.8

Results for O=C(CN1C(=O)CN=C(c2ccccc2)c2ccccc21)Nc1ccccc1C(F)(F)F ?
mHTT-CaM PPI inh: 5.0; Pf apPOL inh: -3.7

How did Cc1cc(Br)c2[nH]cc(CCN)c2c1 do in these assays?
mHTT-CaM PPI inh: 6.8; Pf apPOL inh: 0.2

What do the screens show for `N#Cc1c(Cl)c(Cl)nc(N2CCCNCC2)c1Cl`?
mHTT-CaM PPI inh: 100.0*; Pf apPOL inh: -8.9

Results for O=[N+]([O-])c1ccccc1CNCCc1cccc(F)c1 ?
mHTT-CaM PPI inh: 3.1; Pf apPOL inh: -5.4

What do the screens show for `CN1C(=O)C(=Cc2cccn2-c2ccc(Cl)cc2)C(=O)N(C)C1=O`?
mHTT-CaM PPI inh: 15.0; Pf apPOL inh: 3.5

What do the screens show for `COc1ccc(/C=C/[N+](=O)[O-])cc1Br`?
mHTT-CaM PPI inh: 67.4*; Pf apPOL inh: -1.7

How did Cc1ccc2cccc(OC(=O)N(C)c3ccccc3)c2n1 do in these assays?
mHTT-CaM PPI inh: -6.7; Pf apPOL inh: 1.5

Results for CCn1cc(C(=O)NCc2cccc(Br)c2)c2cccnc21 ?
mHTT-CaM PPI inh: 58.1*; Pf apPOL inh: -18.8

Results for Cc1[nH]c2ccccc2c1CCN ?
mHTT-CaM PPI inh: 100.3*; Pf apPOL inh: 1.2

How did CCOc1cc(CNCCc2ccccc2)ccc1OC do in these assays?
mHTT-CaM PPI inh: -1.8; Pf apPOL inh: -2.4

How did COc1ccccc1N1CCN(C(=O)C(O)(c2ccccc2)c2ccccc2)CC1 do in these assays?
mHTT-CaM PPI inh: 82.0*; Pf apPOL inh: -13.1

How did CN1CCN(C2CC3CCC2C3)CC1 (stereo not given) do in these assays?
mHTT-CaM PPI inh: -5.3; Pf apPOL inh: 1.2

Results for CCOc1ccccc1N1CCN(Cc2ccc(F)c(F)c2)CC1 ?
mHTT-CaM PPI inh: -5.3; Pf apPOL inh: 2.8

How did O=c1cccc2n1CC1CC2CN(Cc2cccc(OCc3ccccc3)c2)C1 (stereo not given) do in these assays?
mHTT-CaM PPI inh: 27.6; Pf apPOL inh: 7.4

How did CCOc1cc(/C=C/[N+](=O)[O-])ccc1OCc1ccc(F)cc1 do in these assays?
mHTT-CaM PPI inh: 16.6; Pf apPOL inh: 0.2

Results for NCC1(c2ccc3c(c2)OCCO3)CCOCC1 ?
mHTT-CaM PPI inh: -8.0; Pf apPOL inh: 106.2*

Results for O=C(COc1ccccc1F)N1CCN(CCn2cccn2)CC1 ?
mHTT-CaM PPI inh: -18.0; Pf apPOL inh: -3.1

What do the screens show for `COCCN1CCC(N2CCCN(C(=O)Cc3cccc(Cl)c3)CC2)C1=O` (stereo not given)?
mHTT-CaM PPI inh: 15.1; Pf apPOL inh: -0.5

What do the screens show for `CCCCCC(=O)NC(Oc1ccccc1)C(Cl)(Cl)Cl` (stereo not given)?
mHTT-CaM PPI inh: 81.0*; Pf apPOL inh: -4.3

Results for CN(C)/C=C/c1c(C=O)c2cc([N+](=O)[O-])ccc2n1Cc1ccccc1 ?
mHTT-CaM PPI inh: 100.3*; Pf apPOL inh: -56.5

How did CN1C(=O)c2ccccc2C(C(=O)N2CCC3(CC2)OCCO3)C1c1cccs1 (stereo not given) do in these assays?
mHTT-CaM PPI inh: -3.0; Pf apPOL inh: -6.8

What do the screens show for `CCOc1ccccc1N1CCN(Cc2ccc(F)c(Br)c2)CC1`?
mHTT-CaM PPI inh: 67.6*; Pf apPOL inh: -0.7

How did Brc1ccc(CN2CCN(c3ccccc3)CC2)cc1 do in these assays?
mHTT-CaM PPI inh: 0.8; Pf apPOL inh: -5.5

Screens (PubChem BioAssay)
